Results taken from PubChem BioAssay AID1159580 (chemical genetic matrix, 2015).
Several values for one entry are separate records, joined by “and”; a condition that tells them apart may be missing. Equal values may be shown once. The whole screen tested about 5,500 compounds, of which about 2,000 (36%) were called active. About 18% were inconclusive and are not listed. No stated cut-off is given here; in the data, active means normalized growth mostly below about 0.91 (no sharp cut-off); inconclusive means no clear call, values can overlap the other calls; inactive means mostly above about 0.92. Some of the results follow.

Test: chemical genetic growth profiling, strain panel (AID 1159580);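 further: tested at 20 µM; growth read once vehicle control cultures reached saturation at 30 °C; 1 = growth at the plate median or of vehicle wells; lower values mean less growth of the strain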
Conditions: growth OD

Measured: normalized growth

CCCCCCCCC(=O)NCc1ccc(O)c(OC)c1
inactive: S. cerevisiae deletion strains, locus YJR075W, strain HOC1, hits give low values 0.989 and 0.961 | S. cerevisiae deletion strains, locus YKL009W, strain mrt4, hits give low values 0.955 | S. cerevisiae deletion strains, locus YKL068W, hits give low values 0.986 | S. cerevisiae deletion strains, locus YKL085W, strain MDH1 (second series), hits give low values 0.987 | S. cerevisiae deletion strains, locus YKL085W, strain MDH1, hits give low values 0.987 | S. cerevisiae deletion strains, locus YKL160W, strain elf1, hits give low values 0.985 | S. cerevisiae deletion strains, locus YKL190W, strain CNB1, hits give low values 0.999 | S. cerevisiae deletion strains, locus YKR001C, strain vps1, hits give low values 0.983 | S. cerevisiae deletion strains, locus YKR026C, strain gcn3, hits give low values 0.979 | S. cerevisiae deletion strains, locus YKR091W, strain srl3, hits give low values 0.999 | S. cerevisiae deletion strains, locus YLL001W, strain dnm1, hits give low values 1 | S. cerevisiae deletion strains, locus YLL026W, hits give low values 1 | S. cerevisiae deletion strains, locus YLL041C, strain sdh2, hits give low values 1 | S. cerevisiae deletion strains, locus YLR027C, strain aat2, hits give low values 1.01 | S. cerevisiae deletion strains, locus YLR039C, strain RIC1, hits give low values 1 | S. cerevisiae deletion strains, locus YLR058C, strain SHM2, hits give low values 0.984 | S. cerevisiae deletion strains, locus YLR102C, strain apc9, hits give low values 0.987 | S. cerevisiae deletion strains, locus YLR113W, strain HOG1, hits give low values 1.01 | S. cerevisiae deletion strains, locus YLR221C, strain rsa3, hits give low values 1.01 | S. cerevisiae deletion strains, locus YLR258W, strain gsy2, hits give low values 0.989 | S. cerevisiae deletion strains, locus YLR262C, strain YPT6 (second series), hits give low values 1.02 | S. cerevisiae deletion strains, locus YLR262C, strain YPT6, hits give low values 1.01 | S. cerevisiae deletion strains, locus YLR268W, strain sec22, hits give low values 0.97 | S. cerevisiae deletion strains, locus YLR320W, strain mms22, hits give low values 0.997 | S. cerevisiae deletion strains, locus YLR330W, strain CHS5, hits give low values 0.985 | S. cerevisiae deletion strains, locus YLR342W, strain FKS1 (second series), hits give low values 0.966 | S. cerevisiae deletion strains, locus YLR342W, strain FKS1, hits give low values 1.03 | S. cerevisiae deletion strains, locus YLR357W, strain rsc2, hits give low values 1.12 | S. cerevisiae deletion strains, locus YLR370C, strain arc18, hits give low values 0.993 | S. cerevisiae deletion strains, locus YLR371W, strain rom2, hits give low values 0.985 | S. cerevisiae deletion strains, locus YLR384C, strain iki3, hits give low values 1 | S. cerevisiae deletion strains, locus YLR418C, strain cdc73, hits give low values 0.989 | S. cerevisiae deletion strains, locus YML016C, strain PPZ1, hits give low values 0.978 | S. cerevisiae deletion strains, locus YML032C, strain rad52, hits give low values 0.97 | S. cerevisiae deletion strains, locus YML120C, strain ndi1, hits give low values 0.992 | S. cerevisiae deletion strains, locus YML124C, strain tub3, hits give low values 0.975 | S. cerevisiae deletion strains, locus YMR058W, strain fet3, hits give low values 1 | S. cerevisiae deletion strains, locus YMR078C, strain ctf18, hits give low values 0.977 | S. cerevisiae deletion strains, locus YMR125W, strain sto1, hits give low values 1.05 | S. cerevisiae deletion strains, locus YMR129W, hits give low values 1.02 | S. cerevisiae deletion strains, locus YMR205C, strain PFK2, hits give low values 0.961 | S. cerevisiae deletion strains, locus YMR223W, strain ubp8, hits give low values 0.965 | S. cerevisiae deletion strains, locus YMR231W, strain pep5, hits give low values 1.01 | S. cerevisiae deletion strains, locus YMR263W, strain SAP30, hits give low values 0.998 | S. cerevisiae deletion strains, locus YMR307W, strain GAS1, hits give low values 1.07 and 0.979 | S. cerevisiae deletion strains, locus YNL067W, strain RPL9B, hits give low values 0.995 | S. cerevisiae deletion strains, locus YNL071W, strain lat1, hits give low values 0.976 | S. cerevisiae deletion strains, locus YNL128W, strain TEP1, hits give low values 0.999 and 0.969 | S. cerevisiae deletion strains, locus YNL153C, strain GIM3, hits give low values 0.997 | S. cerevisiae deletion strains, locus YNL175C, strain NOP13, hits give low values 0.972 | S. cerevisiae deletion strains, locus YNL183C, strain NPR1, hits give low values 0.93 | S. cerevisiae deletion strains, locus YNL197C, strain WHI3, hits give low values 0.963 | S. cerevisiae deletion strains, locus YNL209W, strain ssb2, hits give low values 0.995 | S. cerevisiae deletion strains, locus YNL224C, strain SQS1, hits give low values 0.984 | S. cerevisiae deletion strains, locus YNL233W, strain BNI4, hits give low values 0.988 | S. cerevisiae deletion strains, locus YNL248C, strain rpa49, hits give low values 1.06 | S. cerevisiae deletion strains, locus YNL250W, strain rad50, hits give low values 0.975 | S. cerevisiae deletion strains, locus YNL271C, strain bni1, hits give low values 0.983 | S. cerevisiae deletion strains, locus YNL298W, strain CLA4, hits give low values 0.966 | S. cerevisiae deletion strains, locus YNL307C, strain MCK1, hits give low values 0.955 | S. cerevisiae deletion strains, locus YNL322C, strain KRE1 (second series), hits give low values 0.998 | S. cerevisiae deletion strains, locus YNL322C, strain KRE1, hits give low values 0.994 and 0.983 | S. cerevisiae deletion strains, locus YNR049C, strain mso1, hits give low values 1.02 | S. cerevisiae deletion strains, locus YNR052C, strain pop2, hits give low values 0.992 | S. cerevisiae deletion strains, locus YOL006C, strain TOP1, hits give low values 0.927 | S. cerevisiae deletion strains, locus YOL012C, strain htz1 0.863 | S. cerevisiae deletion strains, locus YOL147C, strain pex11, hits give low values 0.991 | S. cerevisiae deletion strains, locus YOR001W, strain rrp6, hits give low values 1.01 | S. cerevisiae deletion strains, locus YOR061W, strain CKA2, hits give low values 0.988 | S. cerevisiae deletion strains, locus YOR069W, strain VPS5, hits give low values 0.983 | S. cerevisiae deletion strains, locus YOR070C, strain gyp1, hits give low values 0.982 | S. cerevisiae deletion strains, locus YOR080W, strain dia2, hits give low values 1.01 | S. cerevisiae deletion strains, locus YOR083W, strain WHI5 (second series), hits give low values 0.998 | S. cerevisiae deletion strains, locus YOR083W, strain WHI5, hits give low values 0.988 | S. cerevisiae deletion strains, locus YOR106W, strain vam3, hits give low values 1 | S. cerevisiae deletion strains, locus YOR136W, strain idh2, hits give low values 0.981 | S. cerevisiae deletion strains, locus YOR144C, strain elg1, hits give low values 0.989 | S. cerevisiae deletion strains, locus YOR184W, strain ser1, hits give low values 0.939 | S. cerevisiae deletion strains, locus YOR231W, strain MKK1, hits give low values 0.988 | S. cerevisiae deletion strains, locus YOR265W, strain rbl2, hits give low values 1.01 | S. cerevisiae deletion strains, locus YOR270C, strain vph1, hits give low values 0.969 | S. cerevisiae deletion strains, locus YOR290C, strain snf2, hits give low values 0.978 | S. cerevisiae deletion strains, locus YOR316C, strain cot1, hits give low values 0.98 | S. cerevisiae deletion strains, locus YPL051W, strain arl3, hits give low values 0.987 | S. cerevisiae deletion strains, locus YPL055C, strain LGE1, hits give low values 1.01 | S. cerevisiae deletion strains, locus YPL078C, strain atp4, hits give low values 0.969 | S. cerevisiae deletion strains, locus YPL106C, strain sse1, hits give low values 1.04 | S. cerevisiae deletion strains, locus YPL240C, strain hsp82, hits give low values 1 | S. cerevisiae deletion strains, locus YPL241C, strain CIN2, hits give low values 0.978 and 0.994 | S. cerevisiae deletion strains, locus YPL256C, strain CLN2, hits give low values 1 | S. cerevisiae deletion strains, locus YPR119W, strain clb2, hits give low values 0.989 | S. cerevisiae deletion strains, locus YPR141C, strain kar3, hits give low values 0.98 | S. cerevisiae deletion strains, locus YPR163C, strain tif3, hits give low values 0.989 | S. cerevisiae deletion strains, locus YPR167C, strain met16, hits give low values 0.986 | S. cerevisiae deletion strains, strain wtn01, hits give low values 0.984 | S. cerevisiae strains, strain wild type, hits give low values 1
